Reference: PubChem BioAssay (NCI)
Several values for one entry are separate records, joined by “and”; a condition that tells them apart may be missing. Equal entries are not always repeated. About 83,000 compounds went through this panel and 20% of them were active in at least one assay; those are over-represented in the sample as a whole.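 Activity criterion: percent growth below 10, measured after cells in 96-well plates were exposed to a single compound concentration for 48 hours.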 Unmarked numbers belong to inactive results. Activity calls are given as the source filed them.

Experiments:
Assay in all cases: NCI-60 one-dose screen, 48 h (100 = growth as untreated, 0 = no growth, -100 = all killed)
Conditions in all cases: 10 µM unless noted
[1] = test system: HCT-15 colon
[2] = test system: SNB-75 CNS
[3] = test system: SNB-19 CNS
[4] = test system: U251 CNS
[5] = test system: PC-3 prostate
[6] = test system: SK-MEL-5 melanoma
[7] = test system: LOX IMVI melanoma
[8] = test system: SK-MEL-28 melanoma
[9] = test system: SK-MEL-2 melanoma
[10] = test system: EKVX NSCLC
[11] = test system: SN12C renal
[12] = test system: UO-31 renal
[13] = test system: TK-10 renal
[14] = test system: ACHN renal
[15] = test system: CAKI-1 renal
[16] = test system: A498 renal
[17] = test system: CCRF-CEM leukemia
[18] = test system: MOLT-4 leukemia
[19] = test system: UACC-62 melanoma

SMILES | growth [1] | growth [2] | growth [3] | growth [4] | growth [5] | growth [6] | growth [7] | growth [8] | growth [9] | growth [10] | growth [11] | growth [12] | growth [13] | growth [14] | growth [15] | growth [16] | growth [17] | growth [18] | growth [19]
CCCc1cc(C(N)=S)ccn1 | 102% | 103% | 115% | 103% | 98.3% | 107% | 96.7% | 116% | 103% | 99.1% | 105% | 76.4% | 100% | 102% | 96.1% | 125% | 113% | 105% | 
N=C1/C(=C2\NC3C=CC=CC3S2)C(c2ccc(Cl)cc2)C2C(=O)N(c3ccccc3)C(=S)N12 (stereo not given) | 110% | 106% | 96.6% | 101% | 94.3% | 99.4% | 98.2% | 103% | 107% | 104% | 99.7% | 81.6% | 123% | 103% | 99.6% | 116% | 101% | 88.3% | 94.1%
CCCCCCCCN(CCCCCCCC)CC(O)c1cc(Cl)ccc1OC (stereo not given) | 61.8% | 76.5% | 91.2% | 78.6% | 71.9% | 56% | 13.1% | 80.5% | 80.1% | 59.9% | 75.4% | 52.3% | 96.4% |  | 62.3% | 54.8% | 92.8% | 79.3% | 64.6%
CC(C)(C)c1cc(C(C)(C)c2ccccc2)cc(Cc2cc(C(C)(C)c3ccccc3)cc(C(C)(C)C)c2O)c1O | 95.8% | 94.5% | 106% | 94.3% | 74.9% | 97.4% | 89.5% | 106% | 72.1% | 110% | 95.7% | 80.9% | 98.1% | 102% | 104% | 125% | 66.1% | 54.4% | 92.3%
C/C=C(/C)C(=O)O[C@@H]1CC(C)(C)CC2C34OC(=O)[C@@]21CC[C@@]3(C)[C@]1(C)CCC2C(C)(C)C(=O)CC[C@]2(C)C1C[C@@H]4Cl (stereo not given in full) | 99.3% | 76% | 92% | 92.1% | 80.4% | 98.4% | 94.1% | 102% | 103% | 92% | 102% | 84.2% | 87.2% | 102% | 79.9% | 89.7% | 98.1% | 99.6% | 85.3%
C=C(c1ccc(C(=O)O)cc1)c1cc2c(cc1C)C(C)(C)CCC2(C)C | 74.7% and 65.1% | 94.9% and 82.7% | 75.2% and 79.6% | 84.1% and 62.8% | 68.9% | 83% and 76.6% | 80.2% and 81.8% | 137% and 72.9% | 47.7% and 56.2% | 57.5% and 56.7% | 87.5% and 77.5% | 71.3% and 66.9% | 89.8% | 74.1% and 57.5% | 70.4% and 82.1% | 133% and 110% | 60.4% and 90% | 71.2% and 79.4% | 74.3% and 58.7%
COc1ccc2nc3cc(Cl)ccc3c(NCCCNCCC(C)O)c2c1 (stereo not given) | 2.36% (active) | -58.8% (active) | -25.6% (active) | -41.4% (active) | -50% (active) | -96.7% (active) | -68% (active) | -59.3% (active) | -48.2% (active) | -7.41% (active) | -25.9% (active) | -28.1% (active) | 8.67% (active) | -1.05% (active) | -3.91% (active) | -79% (active) | -24% (active) | -18.1% (active) | 
